According to PubChem BioAssay (NCATS):
Results filed as inconclusive are left out. Active and inactive are the calls of the source. The call rests on the fitted dose curve; in most records, active means well fitted inhibition curve with a large enough effect; inconclusive means small, poorly fitted or top-dose-only effect; inactive means flat fitted curve, though single readings scatter.

Molecular target: Luciferin 4-monooxygenase (Photinus pyralis) (UniProt P08659)
Experiment: Biochemical firefly luciferase enzyme assay for NPC (AID 624030);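 further: purified P. pyralis luciferase at 10 nM with luciferin and ATP substrate; nearly all actives have a fitted effect of over 70% in size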
Settings: purified P. pyralis luciferase, luminescence, 5 min; series mostly up to 58.6 µM
Method in brief: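 Purified P. pyralis luciferase at 10 nM in 50 mM Tris Acetate (final), luminescence read within 5 minutes of enzyme addition to compounds. Activity normalised to PTC124 versus DMSO; concentration-response curves classed by r2, magnitude and activity.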

Sequence of Luciferin 4-monooxygenase (Photinus pyralis) (P08659 whole entry, looked up): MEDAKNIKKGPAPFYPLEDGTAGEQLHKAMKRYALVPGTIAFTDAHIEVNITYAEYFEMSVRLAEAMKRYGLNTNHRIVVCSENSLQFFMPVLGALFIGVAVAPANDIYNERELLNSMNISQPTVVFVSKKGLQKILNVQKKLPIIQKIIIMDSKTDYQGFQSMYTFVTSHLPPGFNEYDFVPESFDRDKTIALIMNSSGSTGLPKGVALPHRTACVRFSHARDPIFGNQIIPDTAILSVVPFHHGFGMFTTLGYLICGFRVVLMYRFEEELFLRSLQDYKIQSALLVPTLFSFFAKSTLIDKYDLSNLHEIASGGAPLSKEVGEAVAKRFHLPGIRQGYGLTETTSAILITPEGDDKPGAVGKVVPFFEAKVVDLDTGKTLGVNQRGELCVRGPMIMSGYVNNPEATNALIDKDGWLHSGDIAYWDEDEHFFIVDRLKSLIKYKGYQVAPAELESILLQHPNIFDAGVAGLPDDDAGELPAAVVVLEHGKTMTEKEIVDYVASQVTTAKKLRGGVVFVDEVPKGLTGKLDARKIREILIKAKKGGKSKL

Potency, inactive:
Cc1nc2n(c(=O)c1CCN1CCC(c3noc4cc(F)ccc34)CC1)CCC[C@@H]2O
CS(=O)(=O)NC(=O)CCC/C=C\C[C@H]1C(=O)C[C@@H](O)[C@@H]1/C=C/[C@@H](O)COc1ccccc1
CC[C@H]1OC(=O)C[C@@H](O)[C@H](C)[C@@H](O[C@@H]2O[C@H](C)C[C@H](N(C)C)[C@@H]2O)[C@@H](CC=O)C[C@@H](C)C(=O)/C=C\[C@]2(C)O[C@H]2[C@@H]1C
CCCCC(=O)OCC(=O)[C@H]1[C@H](C)C[C@@H]2[C@@H]3C[C@@H](F)C4=CC(=O)C=C[C@]4(C)[C@@]3(F)[C@@H](O)C[C@@]21C
COc1cc2c(cc1OC)[C@@H](Cc1cc(OC)c(OC)c(OC)c1)[N@+](C)(CCCOC(=O)CC/C=C/CCC(=O)OCCC[N@+]1(C)CCc3cc(OC)c(OC)cc3[C@H]1Cc1cc(OC)c(OC)c(OC)c1)CC2
CN1CC[C@H](c2c(O)cc(O)c3c(=O)cc(-c4ccccc4Cl)oc23)[C@@H](O)C1
CO/N=C(\C(=O)N[C@@H]1C(=O)N2C(C(=O)O)=C(Cn3nnc(C)n3)CS[C@H]12)c1csc(N)n1
C/C(=C(\CCO)SSCC1CCCO1)N(C=O)Cc1cnc(C)nc1N (stereo unspecified)
Cc1ccccc1C(=O)N1CC/C(=N/OS(=O)(=O)O)c2ccc(Cl)cc21
CC[C@@H]1OC(=O)C[C@H](O)[C@@H](C)[C@@H](O[C@H]2O[C@@H](C)[C@H](O[C@@H]3C[C@](C)(O)[C@H](O)[C@@H](C)O3)[C@@H](N(C)C)[C@@H]2O)[C@@H](C=O)C[C@@H](C)C(=O)/C=C/C(C)=C[C@@H]1CO[C@H]1O[C@@H](C)[C@H](O)[C@H](OC)[C@@H]1OC
CCN1CCN(C(=O)N[C@H](C(=O)N[C@@H]2C(=O)N3[C@@H](C(=O)O)C(C)(C)S[C@@H]23)c2ccccc2)C(=O)C1=O
CO/N=C1/CC2(CC3CC(C/C=C(/C)CC(C)/C=C\C=C4\COC5C(O)C(C)=CC(C(=O)O3)C45O)O2)OC(/C(C)=C/C(C)C)C1C (stereo unspecified)
Cc1c(N)nc([C@@H](CC(N)=O)NC[C@H](N)C(N)=O)nc1C(=O)N[C@H](C(=O)N[C@@H](C)[C@@H](O)[C@@H](C)C(=O)N[C@H](C(=O)NCCc1nc(-c2nc(C(=O)NCCCN[C@H](C)c3ccccc3)cs2)cs1)[C@H](C)O)[C@@H](O[C@H]1O[C@@H](CO)[C@H](O)[C@@H](O)[C@H]1O[C@H]1O[C@@H](CO)[C@@H](O)[C@H](OC(N)=O)[C@H]1O)c1cnc[nH]1
CO/N=C1\C[C@]2(C[C@@H]3C[C@H](C/C=C(/C)C[C@@H](C)/C=C\C=C4\CO[C@@H]5[C@@H](O)C(C)=C[C@@H](C(=O)O3)[C@]45O)O2)O[C@@H](/C(C)=C/C(C)C)[C@H]1C
Cc1ccc(C(=O)[C@H](C)CN2CCCCC2)cc1
COC(=O)C1=C(C)NC(C)=C(C(=O)O[C@H]2CCN(Cc3ccccc3)C2)C1c1cccc([N+](=O)[O-])c1 (stereo partly specified)
CN(Cc1ccc(C(C)(C)C)cc1)c1cccc2ccccc12
CC(C)=CCC/C(C)=C\CC/C(C)=C\CC/C(C)=C\CC1=C(C)C(=O)c2ccccc2C1=O
CC(C)(S)C(=O)NC(CS)C(=O)O (stereo unspecified)
CC[C@H](C)[C@H](NC(=O)[C@H](CO)NC(=O)[C@H](CC(N)=O)NC(=O)[C@H](CC(C)C)NC(=O)[C@H](Cc1ccc(O)cc1)NC(=O)[C@H](CCCCN)NC(=O)[C@H](CCCCN)NC(=O)[C@@H](NC(=O)[C@H](C)NC(=O)[C@H](CCSC)NC(=O)[C@H](CCC(N)=O)NC(=O)[C@H](CCCCN)NC(=O)[C@H](CCCNC(=N)N)NC(=O)[C@H](CC(C)C)NC(=O)[C@H](CCCNC(=N)N)NC(=O)[C@@H](NC(=O)[C@H](Cc1ccc(O)cc1)NC(=O)[C@H](CC(N)=O)NC(=O)[C@H](CC(=O)O)NC(=O)[C@@H](NC(=O)[C@H](Cc1ccccc1)NC(=O)[C@@H](NC(=O)[C@H](C)NC(=O)[C@H](CC(=O)O)NC(=O)[C@H](CO)NC(=O)[C@@H](N)Cc1c[nH]cn1)C(C)C)[C@@H](C)O)[C@@H](C)O)C(C)C)C(=O)N[C@@H](CC(C)C)C(=O)N[C@@H](CC(N)=O)C(=O)O
CC(=O)O[C@]1(C(=O)CO)[C@@H](C)C[C@H]2[C@@H]3CCC4=CC(=O)C=C[C@]4(C)[C@@]3(F)[C@@H](O)C[C@]21C
